Source: PubChem
The entries come from a sample that favours hits as a whole.
14-3-3g Raf – modulators of human 14-3-3 gamma - Raf peptide interaction; FP, 14-3-3gamma / TMR-pS259-Raf peptide binding; 160,000 tested, 0.19% active; inhibition, % at 40 µM; P61981; AID 422; in the data active = inhibition above about 30%;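 also: 0% = protein plus tracer without compound and 100% = blank with tracer alone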
Target sequence (P61981 whole entry, looked up): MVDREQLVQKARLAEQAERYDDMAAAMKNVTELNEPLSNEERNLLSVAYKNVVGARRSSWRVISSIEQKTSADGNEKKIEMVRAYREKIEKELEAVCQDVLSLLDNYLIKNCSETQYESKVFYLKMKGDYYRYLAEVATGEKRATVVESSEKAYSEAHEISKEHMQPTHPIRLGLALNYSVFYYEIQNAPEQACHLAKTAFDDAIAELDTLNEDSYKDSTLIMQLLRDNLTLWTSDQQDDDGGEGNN
* hit, by the source's call.

SMILES	14-3-3g Raf
CCOc1ccc(N2C(=O)C(N3C(=O)c4ccc([N+](=O)[O-])cc4C3=O)C2c2ccc3c(c2)OCO3)cc1 (stereo not drawn)	-11.5
CC1(C)CC(=O)c2c(nn(-c3ccccc3)c2-c2ccc(Cl)cc2)C1	-0.2
COc1ccc2c3c(cccc13)C(=O)c1ccccc1-2	32.5*
Clc1cccc(N=Cc2ccc(OCc3ccccc3)cc2)c1	-9.8
CCc1nc(C)ccc1OCC(=O)NCCCN(C)C	-4.3
CCOC(=O)c1ccc(NC2=CC(=NS(=O)(=O)c3ccc(OC)cc3)c3ccccc3C2=O)cc1	81.7*
CC1CCC(N2C(=O)C3C(C(=O)Nc4ccc(Cl)cc4)C4C=CC3(O4)C2C(=O)NC2CCCC(C)C2C)CC1 (stereo not drawn)	-14.6
COc1ccc(Nc2nc(-c3cccc([N+](=O)[O-])c3)cs2)cc1	4.3
O=C(c1cc(C(=O)N2CCc3ccccc3C2)cc([N+](=O)[O-])c1)N1CCc2ccccc2C1	-0.4
CCOC(=O)C1=C(CSc2nc(-c3ccncc3)ccc2C#N)OC(N)=C(C#N)C1c1cccnc1 (stereo not drawn)	-15.7
O=C(NCCCN1CCN(c2cccc(Cl)c2)CC1)c1cn(-c2ccc(Cl)cc2)c(=O)c2ccccc12	-1.5
CCOC(=O)Cc1ccc(NCc2cccs2)cc1	-3.0
COc1ccc(OCc2nc3ccccc3n2CCC2CCCCC2)cc1	-13.0
Cc1cc(Cl)ccc1OCC(=O)Nc1ccc(S(=O)(=O)Nc2ncccn2)cc1	-0.1
CSc1ccccc1N=Cc1nc(-c2ccccc2)oc1O	3.2
CCCOCCOC(=O)C1=C(C)NC2=C(C(=O)CC(C)(C)C2)C1c1ccccc1F (stereo not drawn)	2.2
COC(=O)Cn1c2ccccc2c2nc3ccccc3nc21	-4.9
CSc1nnc2c3ccccc3n(CCc3ccccc3)c2n1	2.8
Cc1ccccc1OCC(=O)Nc1cc(-c2nc3ccccc3o2)ccc1Cl	-28.5
CCN1CCN(CCCNC(=O)c2cc3cc4ccc(C)cc4nc3o2)CC1	-9.5
CCOC(=O)c1ccc(CNS(=O)(=O)c2ccc(OCC)c3ccccc23)o1	-25.8
NC(=O)c1ccc(N2CCCCC2)c(N2C(=O)CCC2=O)c1	-1.5
Cn1c(=O)c(N)c2c3c(cccc31)C(=O)c1ccccc1-2	108.9*
Cc1nc2nc(Cc3ccccc3)[nH]n2c(=O)c1Cc1ccccc1	50.1*
CC(=O)c1c2c3c(cccc3n(C)c1=O)C(=O)c1ccccc1-2	31.7*
SMILES	14-3-3g Raf
CC(=O)N1c2ccc(S(=O)(=O)CCC(=O)NCc3ccccc3)cc2CC1C (stereo not drawn)	19.8
CSc1nnc2c3ccccc3n(Cc3ccccc3)c2n1	-7.4
CCCCCCCNc1c2c3c(cccc3n(C)c1=O)C(=O)c1ccccc1-2	16.4
Cc1ccccc1CN1CCN(CC(=O)NC2CCCCC2C)C1=O (stereo not drawn)	-7.1
CC(C)c1ccc(OCc2nc(-c3ccccc3)no2)c(Br)c1	2.0
CC1(C)CC(=O)C2=C(C1)Nc1ccc3ccccc3c1C2c1cccc([N+](=O)[O-])c1 (stereo not drawn)	5.3
Cc1ccc(S(=O)(=O)Nc2cc(C(=O)NCc3cccnc3)ccc2N2CCCCC2)cc1	36.6*
COc1ccc(Nc2cc(C)nc3ccccc23)cc1	38.3*
O=C(Nc1cccc(Cl)c1)c1ccc(F)c(S(=O)(=O)N2CCCc3ccccc32)c1	-8.2
Cc1ccccc1CS(=O)(=O)Cc1ccc(C(=O)NCc2ccccn2)o1	33.5*
O=C(Oc1ccc2c(=O)c(Oc3ccccc3Cl)coc2c1)c1cccs1	-82.0
COc1ccc(C(=O)CC(=O)C(=O)Nc2cccc(C)c2C)cc1	-13.4
CCS(=O)(=O)Nc1cccc(C2=NN(S(=O)(=O)CC)C(c3ccco3)C2)c1 (stereo not drawn)	-174.7
COc1ccc(S(=O)(=O)N=C2C=C(Nc3ccc(O)cc3)C(=O)c3ccccc32)cc1	13.7
O=C(O)c1cccc(NS(=O)(=O)c2cccc(C(=O)O)c2)c1	-14.2
Cn1c(=O)c(Nc2ccc(Br)cc2)c2c3c(cccc31)C(=O)c1ccccc1-2	151.2*
COc1ccc(OC)c(NC(=O)COc2ccccc2C(C)C)c1	-2.2
Cc1ccc(-c2nc3cc(N=Cc4cc(C)cc([N+](=O)[O-])c4O)ccc3o2)cc1	53.5*
CCCCc1c(C)c(C#N)c2nc3ccccc3n2c1NCCCN(C)C	-0.8
Cc1ccc(C2C(C(=O)c3ccccc3)N3c4ccccc4C=CC3C2(C#N)C#N)cc1 (stereo not drawn)	-155.5
COc1ccc(N=Cc2cc(Cc3ccccc3Cl)cc([N+](=O)[O-])c2O)cc1OC	79.0*
Cc1ccccc1N=c1oc2ccccc2cc1C(=O)Nc1cccc(C(F)(F)F)c1	-3.4
O=C(CSc1nccn1-c1cccc(Cl)c1)NC1CCCCC1	-4.5
CSc1nc2n(n1)C(c1ccccc1Cl)C(C(=O)Nc1ccc(C)cc1C)=C(C)N2 (stereo not drawn)	-1.6
O=C(O)CCCCCN1C(=O)c2cccc3c(N4CCCCC4)ccc(c23)C1=O	-42.0
Cc1ccc(-n2c(=O)[nH]c3cc(C(=O)NCc4ccccc4Cl)ccc3c2=O)cc1	4.9
O=c1[nH]c2c(s1)C1c3c(ccc4ccccc34)OCC1CS2 (stereo not drawn)	3.1
CC(=O)C1=C(O)C(=O)N(CCC(=O)O)C1c1ccc2c(c1)OCO2 (stereo not drawn)	-7.6
Cc1cc(=O)oc2c(CN(CC(C)C)CC(C)C)c(O)ccc12	-18.5
